Laboratory results published in PubChem BioAssay AID488969 (Vanderbilt High Throughput Screening Facility, 2010).
Over roughly 110,000 compounds, “z-score” has its median near -0.1; the highest 2% begin near 2. This excerpt belongs to a sample that is enriched for the highest values. Activity calls are given as the source filed them.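 The calls were made as follows: active = z-score in the third read window above 3 or below -3; inactive = the rest.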

These molecules were tested against Metabotropic glutamate receptor 8 (Rattus norvegicus) (UniProt P70579) (assay: rat mGluR8 modulators via GIRK flux, primary screen, cell-based, thallium flux, HTS (AID 488969)). Conditions: HEK293 rat mGluR8, GIRK (G protein-gated inwardly rectifying potassium channel) thallium flux, FluoZin2; at 10 µM; stronger effect = higher value; submaximal glutamate (EC20) added with thallium.
Chain of Metabotropic glutamate receptor 8 (Rattus norvegicus) (P70579 whole entry, looked up): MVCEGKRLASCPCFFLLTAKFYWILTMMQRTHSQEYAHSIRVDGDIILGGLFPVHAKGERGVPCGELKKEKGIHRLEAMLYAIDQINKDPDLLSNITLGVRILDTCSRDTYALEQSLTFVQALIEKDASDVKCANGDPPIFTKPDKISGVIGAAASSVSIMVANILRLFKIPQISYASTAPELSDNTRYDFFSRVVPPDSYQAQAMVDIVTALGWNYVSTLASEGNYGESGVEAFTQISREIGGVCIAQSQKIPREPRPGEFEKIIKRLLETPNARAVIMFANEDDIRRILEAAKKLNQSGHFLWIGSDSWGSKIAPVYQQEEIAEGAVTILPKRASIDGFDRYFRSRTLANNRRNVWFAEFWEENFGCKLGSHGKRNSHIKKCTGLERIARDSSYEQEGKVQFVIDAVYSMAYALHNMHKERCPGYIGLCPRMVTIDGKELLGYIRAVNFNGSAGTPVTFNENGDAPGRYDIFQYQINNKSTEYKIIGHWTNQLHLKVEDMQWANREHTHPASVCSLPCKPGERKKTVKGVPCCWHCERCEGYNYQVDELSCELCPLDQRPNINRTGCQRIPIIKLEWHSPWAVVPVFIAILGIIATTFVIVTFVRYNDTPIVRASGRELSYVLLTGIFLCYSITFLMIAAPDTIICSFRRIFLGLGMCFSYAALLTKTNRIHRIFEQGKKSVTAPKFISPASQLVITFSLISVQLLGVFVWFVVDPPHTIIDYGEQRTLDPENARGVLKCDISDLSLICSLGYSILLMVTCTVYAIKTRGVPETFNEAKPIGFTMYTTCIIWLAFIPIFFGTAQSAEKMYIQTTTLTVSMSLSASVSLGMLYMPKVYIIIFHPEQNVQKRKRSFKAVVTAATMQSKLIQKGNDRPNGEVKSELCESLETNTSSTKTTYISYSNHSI
For `CCn1c(SCC(=O)NC2CCCCC2C)nnc1-c1ccc(OC)cc1` (stereo not drawn), the z-score was 0.074.
Work on `C=CCn1c(Oc2cc(C)ccc2C)nc2c1c(=O)n(C)c(=O)n2C` yielded a z-score of 0.128.
With `O=C1Nc2ccccc2C12OCCCO2` the z-score was 0.489.
`COn1c(=O)c(-c2cccs2)[n+]([O-])c2ccccc21` gave a z-score of 1.16.
`O=C1NN(c2ccccc2)C(=O)/C1=C/c1coc2ccccc2c1=O` showed a z-score of -0.738.
`O=C(/C=C/c1ccc(F)cc1)N1CCCN(C(=O)/C=C/c2ccc(F)cc2)CC1` showed a z-score of -0.668.
With `COc1ccc2nc(SCC(=O)NC3CCCc4ccccc43)[nH]c2c1` (stereo not drawn) the z-score was 0.0427.
Work on `OCCCc1nc2n(n1)C(c1ccccc1)C=C(c1ccc(F)cc1)N2` (stereo not drawn) yielded a z-score of -1.33.
`COc1cccc(N2CCN(Cc3nc(N)nc(Nc4ccccc4OC)n3)CC2)c1` showed a z-score of -0.203.
Molecule `Cc1ccc(Cl)cc1NC(=O)c1cnn2c1NC(c1ccco1)CC2C(F)(F)F` (stereo not drawn) has a z-score of -0.148.
With `CCOc1ccc(-c2nc(-c3ccccc3)no2)cc1OCC` the z-score was 1.62.
`Cc1ccc(-c2nnc(CSc3nnc(C)s3)o2)cc1` was tested, and the z-score was 0.552.
Molecule `CCOC(=O)CSc1n[nH]c(NC(=O)c2ccccc2)n1` has a z-score of 0.788.
`O=C(NN=C1c2ccccc2-c2ccccc21)c1ccccc1Br` was tested, and the z-score was 5.82 (active).
`COc1ccc(C(=O)NC(=S)N2CC(C)OC(C)C2)cc1` (stereo not drawn) showed a z-score of 0.0339.
`CCn1c(CCCOc2ccc(Cl)cc2Cl)nnc1SCC(=O)Nc1cccc(F)c1` showed a z-score of -0.135.
Work on `S=c1[nH]c2ccc(Cl)cc2[nH]1` yielded a z-score of 0.488.
Work on `Cn1c(SCC(=O)N2c3ccccc3CCc3ccccc32)nnc1-c1cc2ccccc2cc1O` yielded a z-score of -0.13.
Work on `Cc1ccc(C)c(NC(=O)c2cnn3ccccc23)c1` yielded a z-score of -0.0235.
Molecule `COC(=O)C1=CN(C(C)C)C=C(C(=O)OC)C1c1cc2c(cc1Br)OCO2` has a z-score of -0.0368.
With `CC1(C)Cc2nc3sc4c(OCc5ccccc5)ncnc4c3cc2CO1` the z-score was -0.0531.
Work on `O=C(COC(=O)c1ccc([N+](=O)[O-])s1)Nc1ccccc1` yielded a z-score of -0.0827.
In the case of `CSc1ccc(Cc2ccc(Cl)cc2Cl)nn1`, the z-score is reported as -0.154.
Molecule `CSc1ccc(/C=N/NC(=O)CNc2cccc3ccccc23)cc1` has a z-score of 0.3.
`Cc1ccc(-c2cc(C(=O)N3CCCC3)no2)cc1` was tested, and the z-score was -0.457.
In the case of `Cc1cc(NC(=O)c2c(F)cccc2Cl)n(-c2nc3ccccc3[nH]2)n1`, the z-score is reported as 3.06 (active).
For `O=C(NCCCN1CCCC1=O)c1ccccc1NS(=O)(=O)c1ccc(Br)cc1`, the z-score was -0.938.
With `CCOC(=O)c1cccc(NS(=O)(=O)c2c(C)[nH]c(=O)[nH]c2=O)c1` the z-score was -0.0134.
`COCc1c(C(=O)N2CCN(c3ccc(C(F)(F)F)cn3)CC2)oc2ccccc12` was tested, and the z-score was -0.0186.
Molecule `Cc1ccc2c(c1)c1c(n2CC(O)Cn2nc(C)c(Br)c2C)CCCC1` (stereo not drawn) has a z-score of 0.191.
With `Cc1ccc(-n2c(C)nnc2SCC(=O)N2CCc3ccccc3C2)cc1` the z-score was -0.994.
With `C=CCC(NCc1ccccc1)c1ccco1` (stereo not drawn) the z-score was 2.42.
Work on `Cc1ccsc1-c1n[nH]c(=S)n1C1CCCCC1` yielded a z-score of 0.261.
`Cc1ccc(C)c(Nc2c([N+](=O)[O-])cc(C(=O)N3CC(=O)Nc4ccccc43)cc2[N+](=O)[O-])c1` was tested, and the z-score was 4.62 (active).
In the case of `Cc1ccc(-n2c(SCC(=O)N3CC(=O)Nc4ccccc43)nc3ccccc3c2=O)cc1`, the z-score is reported as -0.279.
Molecule `CCOC(=O)c1ccc(NC(=O)CN2C(=O)C(C)SC(C)C2=O)cc1` (stereo not drawn) has a z-score of -0.088.
Work on `Cc1cccc(NS(=O)(=O)c2ccc3c(c2)OCCO3)c1` yielded a z-score of 2.76.
Molecule `CC(C)CC(=O)N1CCN(S(=O)(=O)c2ccc3ccccc3c2)CC1` has a z-score of -1.99.
`O=C(CCCOc1ccc(Cl)cc1Cl)N1CCCc2ccccc21` showed a z-score of -0.0365.
With `COCCNC(=O)c1onc(CSc2ccc(C)c(C)c2)c1C(=O)O` the z-score was -0.0285.
`CC1=C(C(N)=O)C(c2cccnc2)n2nc(-c3cccc(Cl)c3)nc2N1` (stereo not drawn) was tested, and the z-score was 0.192.
For `O=C(OCc1ccccc1)C1CCCN1C(=O)c1cccs1` (stereo not drawn), the z-score was -0.219.
In the case of `CC1CC(C)CN(CCCNC(=O)Cn2ncc3c(=O)oc4ccccc4c32)C1` (stereo not drawn), the z-score is reported as -0.462.
In the case of `COc1ccc(CSc2cccc3cccnc23)cc1[N+](=O)[O-]`, the z-score is reported as 0.224.
`COc1ccc(Nc2nc(N3CCCCC3)nc3ccccc23)c(OC)c1` showed a z-score of 2.6.
`CCCCNC(=O)/C(C#N)=C/c1ccc(-c2ccc(S(=O)(=O)N3CCOCC3)cc2)o1` showed a z-score of 0.164.
For `CCC(=O)Nc1nc2ccccc2n1CCN(CC)CC`, the z-score was -0.0953.
In the case of `CCOC(=O)Cn1c(=N)n(CCOc2cccc(C)c2)c2ccccc21`, the z-score is reported as 3.95 (active).
For `Cc1ccccc1N=Nc1c(C)[nH]n(C(N)=S)c1=O`, the z-score was 2.97.
With `CCOC(=O)c1cc(-c2ccc(OC)cc2)nc2c1c(C)nn2CCC#N` the z-score was -0.93.
`O=C(Nc1ccccc1F)c1ccc(-n2cncn2)nc1` gave a z-score of -0.0684.
`O=C(Nc1nc2ccc(Cl)cc2s1)c1ccc(Br)o1` was tested, and the z-score was 6.8 (active).
`Clc1ccc2c(c1)C(C1=NCCN1)c1ccccc1CS2` (stereo not drawn) showed a z-score of 0.865.
Molecule `Cc1ccc(C2c3c(oc4ccccc4c3=O)C(=O)N2CCCN2CCOCC2)o1` (stereo not drawn) has a z-score of 0.634.
`CC(C)(C)c1ccccc1OCCN1CCCC1` gave a z-score of -0.516.
Work on `O=C1CC(c2ccccc2)Sc2ccccc2N1` (stereo not drawn) yielded a z-score of -0.216.
In the case of `CC(=O)O/N=C(/C)c1ncc(C(F)(F)F)cc1N1CCOCC1`, the z-score is reported as -0.337.
Work on `O=c1c2cc(N3CCOCC3)ccc2[nH]c(=S)n1CCCN1CCCC1` yielded a z-score of -0.171.
With `CC(/C=N/NC(=O)c1ccc(Br)cc1)=C\c1ccccc1` the z-score was -1.26.
`COc1cccc(NC(=O)COC(=O)c2c3c(nc4ccccc24)CCC(C)C3)c1` (stereo not drawn) was tested, and the z-score was -0.604.
With `Cc1cccc(NC(=O)N(Cc2nc3ccccc3c(=O)[nH]2)C2CCCC2)c1` the z-score was 2.35.
For `CCc1nnc(NC(=O)c2ccc(S(=O)(=O)N3CCc4ccccc4C3)cc2)s1`, the z-score was -0.158.
`Cc1ccc(NC(=O)c2ccc(C(C)(C)C)cc2)cc1[N+](=O)[O-]` gave a z-score of 2.5.
Work on `O=CN1CC(=O)N(c2ccccc2)c2c([nH]c3ccccc23)C1` yielded a z-score of 0.383.
`Cc1ccccc1C(=O)NC(=S)NCC(=O)c1ccccc1` gave a z-score of -0.0957.
For `COc1ccc(C)cc1NC(=O)CSc1nnc(-c2ccccn2)n1Cc1ccco1`, the z-score was 0.359.
Molecule `N=c1c2c(-c3ccccc3)c(-c3ccccc3)n(Cc3ccccc3)c2ncn1CCO` has a z-score of 0.392.
Molecule `CNC(=O)CSc1nnnn1CCCOC` has a z-score of 0.0742.
In the case of `CCCNC(=S)Nc1ccc(Cl)cc1Cl`, the z-score is reported as -0.0325.
For `COc1ccccc1C(OC(=O)c1cccs1)C(=O)NCC1CCCO1` (stereo not drawn), the z-score was -0.383.
`Cc1cc2c(cc1C)C(c1ccccc1Br)CC(=O)N2` (stereo not drawn) showed a z-score of 0.617.
In the case of `COc1ccc(-c2c[n+]3c4n2CCCCC4=C(c2ccccc2)C3)cc1`, the z-score is reported as 2.82.
`O=C(O)CN=C(NS(=O)(=O)c1ccccc1)c1ccccc1` was tested, and the z-score was 4.61 (active).
